Calls of active or inactive are those of the source.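 How the source made its calls: active means compound raising the membrane signal above positive-control mean plus 3 SD in both repeats, and a primary screen hit; inactive means the rest.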
biological target: Short transient receptor potential channel 6 (Mus musculus) (UniProt Q61143); test: TRPC6 potentiation by TRPC4 potentiator hits, confirmation, selectivity assay for TRPC4 potentiator project, HEK293 cells, membrane potential dye, duplicate (AID 434952); conditions: HEK293 TRPC6, membrane potential dye fluorescence, at 10 µM, maximal acetylcholine added after compound
Sequence (Q61143 whole entry, looked up): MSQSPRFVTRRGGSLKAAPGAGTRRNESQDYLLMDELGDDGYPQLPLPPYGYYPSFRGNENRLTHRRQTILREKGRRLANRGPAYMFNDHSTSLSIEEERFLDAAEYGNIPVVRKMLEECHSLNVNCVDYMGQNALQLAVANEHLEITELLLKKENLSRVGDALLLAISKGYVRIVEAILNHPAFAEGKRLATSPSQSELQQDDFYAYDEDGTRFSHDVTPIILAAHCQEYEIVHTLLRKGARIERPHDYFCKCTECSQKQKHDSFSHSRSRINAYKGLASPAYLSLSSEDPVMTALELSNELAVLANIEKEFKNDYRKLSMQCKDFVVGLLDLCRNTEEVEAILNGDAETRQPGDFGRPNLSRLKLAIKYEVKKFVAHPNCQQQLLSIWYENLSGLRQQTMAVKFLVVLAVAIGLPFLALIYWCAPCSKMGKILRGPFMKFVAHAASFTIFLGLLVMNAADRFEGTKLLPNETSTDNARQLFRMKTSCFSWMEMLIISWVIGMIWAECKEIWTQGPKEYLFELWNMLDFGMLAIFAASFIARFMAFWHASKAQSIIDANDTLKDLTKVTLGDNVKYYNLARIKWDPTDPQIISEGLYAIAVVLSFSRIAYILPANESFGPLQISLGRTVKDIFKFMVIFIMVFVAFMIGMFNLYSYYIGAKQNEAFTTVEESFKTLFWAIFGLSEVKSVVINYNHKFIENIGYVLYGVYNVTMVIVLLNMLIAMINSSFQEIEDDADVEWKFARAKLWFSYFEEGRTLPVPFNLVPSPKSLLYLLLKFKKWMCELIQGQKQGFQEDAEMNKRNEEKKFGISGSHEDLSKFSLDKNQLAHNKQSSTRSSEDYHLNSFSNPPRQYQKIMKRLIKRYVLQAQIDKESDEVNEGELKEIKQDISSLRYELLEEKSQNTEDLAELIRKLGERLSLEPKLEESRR

**Q.** With `CN(C)C(CNC(=O)c1oc2ccccc2c1CSc1ncn[nH]1)c1ccco1` (stereo not drawn) as the compound, how does the outcome read?
**A.** inactive

**Q.** `Cc1nn(-c2ccccc2)c(Cl)c1CN(C(=O)CCl)c1ccc(Cl)cc1` was tested. Which outcome did it give?
**A.** inactive

**Q.** `COc1ccccc1N1CCc2c(C)nc3c(OC)cccc3c21` was tested. Which outcome did it give?
**A.** inactive

**Q.** `Cc1cc(CN2CCCC(C(=O)Nc3ccc(-c4nc5ccccc5[nH]4)cc3)C2)n[nH]1` (stereo not drawn) was tested. Which outcome did it give?
**A.** inactive

**Q.** With `CCCCNCC1C(Oc2ccc(Cl)cc2)C(=O)N1c1ccccc1C` (stereo not drawn) as the compound, how does the outcome read?
**A.** inactive

**Q.** With `O=C1COc2ccc(N3C(=O)C=CC3=O)cc2N1` as the compound, how does the outcome read?
**A.** inactive

**Q.** Which outcome does the source give for `Cc1nc2scc(-c3ccccc3)c2c(=O)n1N=C1C=CC(=O)C=C1` here?
**A.** inactive

**Q.** How did the outcome turn out when `CCOC(=O)C1=NN(c2ccccc2C)C2=NC(C)=C(C(=O)OC)C(c3cccc(OC)c3)N12` (stereo not drawn) was run?
**A.** inactive

**Q.** `N/C(Cc1cccc2ccccc12)=N\OC(=O)c1cccs1` was tested. Which outcome did it give?
**A.** inactive

**Q.** Which outcome does the source give for `CCCSc1nc(N)nc(-c2cccs2)c1C#N` here?
**A.** inactive

**Q.** For `Cc1ccc(NC(=O)c2cc(N3C(=O)C=CC3=O)ccc2N2CCOCC2)cc1`, which outcome is on record?
**A.** inactive

**Q.** `Cc1ccc(NC(=O)CNc2ccccc2CN(C)C2CCCCC2)cc1` was tested. Which outcome did it give?
**A.** inactive

**Q.** For `CC1(C)CC(NC(=O)c2cc(COc3cccc(C(F)(F)F)c3)on2)CCO1` (stereo not drawn), which outcome is on record?
**A.** inactive

**Q.** `COc1ccc(C2=NN(C(=O)c3ccccc3)C(c3ccc(OC)c(OC)c3)C2)c(O)c1` (stereo not drawn) was tested. Which outcome did it give?
**A.** inactive

**Q.** For `CCCn1nc([N+](=O)[O-])c(C(C#N)c2nc3ccccc3o2)c(Cl)c1=O` (stereo not drawn), which outcome is on record?
**A.** inactive

**Q.** How did the outcome turn out when `COc1ccc(C(CNc2ccc(C(F)(F)F)cn2)N(C)C)cc1OC` (stereo not drawn) was run?
**A.** inactive

**Q.** For `COc1cccc(C2=NN(C(=O)c3ccco3)C(c3ccco3)C2)c1` (stereo not drawn), which outcome is on record?
**A.** inactive

**Q.** How did the outcome turn out when `c1ccc(Cn2c(NCc3ccco3)nc3ccccc32)cc1` was run?
**A.** inactive
